Measured values from PubChem BioAssay (NCATS).
Results filed as inconclusive are left out. The source made the active and inactive calls. Unless noted, the call rests on the fitted dose curve; in most records, active means well fitted curve in the direction sought with a large enough effect; inconclusive means small, poorly fitted or top-dose-only effect, or another doubt; inactive means no such curve, though single readings can be large; an effect the other way counts as inactive or inconclusive.

Experiments:
[1] = target: Aldehyde dehydrogenase, mitochondrial (Homo sapiens) (UniProt P05091); test: qHTS for Inhibitors of the Aldehyde Dehydrogenase Family (ALDH2) Confirmatory screens (AID 2061303; active means well fitted inhibition curve with a large enough effect; title and protocol of this record describe different tests; further: nearly all actives have a fitted effect of over 45% in size; further: potency means the concentration at half of the fitted maximal effect)
[2] = qHTS for Inhibitors of the Aldehyde Dehydrogenase Family (ALDH1A2, ALDH1A3, ALDH2, ALDH3A1) (AID 2061307); further: nearly all actives have a fitted effect of over 50% in size; on Potency: test system not described further here; potency means the concentration at half of the fitted maximal effect
[3] = target: Aldehyde dehydrogenase, mitochondrial (Homo sapiens) (UniProt P05091); test: qHTS for Inhibitors of the Aldehyde Dehydrogenase Family (ALDH2) Primary screen (AID 2061308); further: nearly all actives have a fitted effect of over 55% in size; further: potency means the concentration at half of the fitted maximal effect
[4] = target: Retinaldehyde dehydrogenase 3 (Homo sapiens) (UniProt P47895); test: qHTS for Inhibitors of the Aldehyde Dehydrogenase Family (ALDH1A3) Confirmatory screens (AID 2061311); further: nearly all actives have a fitted effect of over 60% in size; further: potency means the concentration at half of the fitted maximal effect
[5] = target: Retinal dehydrogenase 2 (Homo sapiens) (UniProt O94788); test: qHTS for Inhibitors of the Aldehyde Dehydrogenase Family (ALDH1A2) Confirmation screens (AID 2061314); further: nearly all actives have a fitted effect of over 65% in size; further: potency means the concentration at half of the fitted maximal effect
[6] = target: Retinaldehyde dehydrogenase 3 (Homo sapiens) (UniProt P47895); test: qHTS for Inhibitors of the Aldehyde Dehydrogenase Family (ALDH1A3) Primary screen (AID 2061315)
[7] = target: Aldehyde dehydrogenase 1A1 (Homo sapiens) (UniProt P00352); test: qHTS for Inhibitors of the Aldehyde Dehydrogenase Family (ALDH1A1) Confirmatory screens (AID 2061316); further: nearly all actives have a fitted effect of over 65% in size; further: potency means the concentration at half of the fitted maximal effect
[8] = BET inhibitor-based combinations targeting novel dependencies in MECOM-rearranged (r) AML: SET-2 cell line (AID 2202231); details: SET-2 AML cells viability, CellTiter-Glo luminescence, 48 h; viability: hits give low values, concentration not given here; further: potency means the concentration at half of the fitted maximal effect; nearly all actives have a fitted effect of over 35% in size
In short: (§1)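 Here, 11-point titrations of each agent were applied to 500 seeded cells and incubated 48 hr; CellTiter-Glo signal, scaled against DMSO and empty wells, was integrated as AUC, then Z-scored within the individual line.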

[9] = BET inhibitor-based combinations targeting novel dependencies in MECOM-rearranged (r) AML: OCI-AML3 cell line (AID 2202232); details: Potency: OCI-AML3 viability; further: potency means the concentration at half of the fitted maximal effect; nearly all actives have a fitted effect of over 35% in size
In short: as §1

[10] = BET inhibitor-based combinations targeting novel dependencies in MECOM-rearranged (r) AML: MV-4-11 cell line (AID 2202233); further: potency means the concentration at half of the fitted maximal effect; nearly all actives have a fitted effect of over 45% in size
In short: (§2)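 Normalized to DMSO and empty-well controls, the luminescence data from CellTiter-Glo after 48 hr drug exposure were fitted across 11 concentrations. Reported metrics are area under the dose-response curve and its Z-transformed form.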

[11] = BET inhibitor-based combinations targeting novel dependencies in MECOM-rearranged (r) AML: HNT-34 cell line (AID 2202234); further: potency means the concentration at half of the fitted maximal effect; nearly all actives have a fitted effect of over 35% in size
In short: as §2

[12] = BET inhibitor-based combinations targeting novel dependencies in MECOM-rearranged (r) AML: AML-194 cell line (AID 2202237; further: potency means the concentration at half of the fitted maximal effect; nearly all actives have a fitted effect of over 40% in size)
In short: as §1

Measured: Potency

CCCCNc1ccc(C(=O)OCCN(CC)CC)cc1
inactive: [1] | [2] | [3] | [4] | [5] | [6] | [7]

c1cncc(-c2ccc(CNc3nc(C4CCCC4)nc4ccccc34)cc2)c1
inactive: [1] | [2] | [3] | [5] | [6] | [7]
active: [4] 11.3 µM

N#Cc1ccc(-c2ccc(C3Nc4ccccc4C(=O)N3O)o2)cc1 (centres undefined)
active: [1] 1.26 µM | [2] 3.18 µM | [3] 1.26 µM | [4] 5.04 µM | [5] 3.18 µM | [7] 3.57 µM
inactive: [6]

O=C(C1CCN(c2nc(-c3ccc(Br)cc3)cs2)CC1)N1CCOCC1
inactive: [1] | [3] | [4] | [5] | [6] | [7]
active: [2] 11.3 µM

O=C(NN1CCCC1)NS(=O)(=O)c1ccc(Cl)cc1
inactive: [1] | [2] | [3] | [4] | [5] | [7]

O=C(CCl)Nc1cccc(NC2=NS(=O)(=O)c3ccccc32)c1
inactive: [1] | [2] | [3] | [4] | [6]
active: [5] 1.01 µM | [7] 12.7 µM | [8] 26.3 µM | [9] 10.5 µM | [10] 16.6 µM | [11] 5.25 µM | [12] 13.2 µM

O=C1NC(=O)/C(=C/c2cccn2-c2ccc(P(O)O)cc2)N1
inactive: [1] | [2] | [3] | [4] | [5] | [6] | [7]

COc1ccc(C2Nc3ccccc3C(=O)N2CCO)cc1COc1ccc(NC(C)=O)cc1 (centres undefined)
active: [1] 2 µM | [2] 3.18 µM | [4] 10 µM | [5] 14.2 µM | [7] 22.5 µM
inactive: [3] | [6]

COc1ccc(C2=Nn3c(nnc3-c3cccc(OC)c3)SC2)cc1
active: [2] 12.7 µM
inactive: [1] | [3] | [4] | [5] | [6] | [7]

O=C(C1CCN(c2nc(-c3ccc(Br)cc3)cs2)CC1)N1CCNCC1
inactive: [1] | [2] | [3] | [4] | [5] | [6]
active: [7] 25.2 µM

FC(F)(F)c1cccc(N2CCN(C(=S)Nc3nccc4cccnc34)CC2)c1
active: [1] 11.3 µM | [2] 28.2 µM | [3] 7.94 µM | [4] 11.3 µM | [5] 10.1 µM | [7] 7.98 µM

COc1ccc(C2=Nn3c(nnc3-c3cccc(OC)c3OC)SC2)cc1
inactive: [1] | [2] | [3] | [4] | [5] | [6] | [7]

Cn1ncc(-c2nnc(-c3ccccc3)n2CCCn2ccnc2)c1N
inactive: [1] | [2] | [3] | [4] | [5] | [6] | [7]

S=C(NCCCc1cnc[nH]1)NCCCN(Cc1ccc(Cl)c(Cl)c1)c1ccccn1
inactive: [1] | [2] | [3] | [4] | [5] | [6] | [7]

Cc1ccc2nc(-c3ccccn3)c(Nc3ccccc3C)n2c1
inactive: [1] | [2] | [3] | [4] | [5] | [6] | [7]

CCOC(=O)c1ccc(O)c2ncc(-c3ccc(C(=N)N)cc3)cc12
inactive: [1] | [2] | [3] | [5] | [7]
active: [4] 10.1 µM
